PubChem BioAssay
Where “and” joins values, the source holds several entries; their conditions need not be identical. Equal values may be shown once. Results filed as inconclusive are left out. Calls of active or inactive are those of the source.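 How the source made its calls, unless noted: active means compounds killing one labelled cell type while sparing the other, by normalised counts and ratio limits, not self-fluorescent; inactive means the rest.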

Legend:
[1] = stimulators of insulin release from INS-1E, primary screen, cell-based, 5 mM glucose, NPC library (AID 1117329;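 active means compound raises insulin release from rat beta cells at 5 mM glucose, no numeric limit stated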); conditions: rat INS-1E insulin secretion, at 10 µM, stronger effect = higher value
[2] = growth inhibition of GSK3B-pretreated HCT116 cells – cell-based, CellTiter-Glo, 0.2 to 20 µM (AID 1117336;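 active means compounds lowering colon cancer cell viability after pretreatment blocking the GSK3B kinase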); conditions: HCT116 viability after GSK3B inhibitor, at 20 µM, stronger effect = higher value
[3] = inhibition of endothelial tube formation, primary screen, imaging, VEGF stimulated, CD31 staining, tube area, NPC library (AID 1117340;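 active means compound that reduces growth-factor-driven endothelial tube area in a mixed cell culture, no cutoff stated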); conditions: VEGF-stimulated ADSC/ECFC co-culture, at 10 µM, stronger effect = higher value
[4] = glucagon-like peptide 1 release enhancers, primary assay, NCI-H716 cell line, NPC library (AID 1117341;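 active means compound raises GLP1 secretion from the human gut endocrine cells, with no numeric limit stated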); conditions: NCI-H716 cells, at 10 µM, stronger effect = higher value
[5] = HCT116 colon cancer cell growth inhibition, primary screen, CellTiter-Glo luminescence, NPC library (AID 1117342;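 active means compounds that lower survival of HCT116 colon cancer cells in the luminescence readout, no numeric limit stated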); conditions: at 20 µM (top of the series)
[6] = CellTiter-Glo luminescent readout of SW480 viability loss, NPC library primary (AID 1117343;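 active means compounds that lower viability of the colon cancer cells in the luminescence readout, with no numeric limit stated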); conditions: CellTiter-Glo luminescence; at 20 µM (top of the series)
[7] = decreased DLD-1 cellular survival, CellTiter-Glo luminescent readout, NPC compound collection, primary HTS (AID 1117346;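 active means compounds that lower survival of DLD-1 colon cancer cells in the luminescence readout, no cutoff given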); conditions: DLD-1 viability, CellTiter-Glo luminescence; at 20 µM (top of the series)
[8] = target: 6-phosphogluconate dehydrogenase, decarboxylating (Homo sapiens) (UniProt P52209); experiment: 6PGD enzyme inhibitors, primary screen, biochemical, human, recombinant enzyme, NADPH absorbance (AID 1159550;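 active means at least 20% inhibition of 6-phosphogluconate dehydrogenase activity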); conditions: recombinant 6PGD, NADPH absorbance 341 nm; at 10 µM; stronger effect = higher value
6-phosphogluconate dehydrogenase, decarboxylating (Homo sapiens), sequence (P52209 whole entry, looked up): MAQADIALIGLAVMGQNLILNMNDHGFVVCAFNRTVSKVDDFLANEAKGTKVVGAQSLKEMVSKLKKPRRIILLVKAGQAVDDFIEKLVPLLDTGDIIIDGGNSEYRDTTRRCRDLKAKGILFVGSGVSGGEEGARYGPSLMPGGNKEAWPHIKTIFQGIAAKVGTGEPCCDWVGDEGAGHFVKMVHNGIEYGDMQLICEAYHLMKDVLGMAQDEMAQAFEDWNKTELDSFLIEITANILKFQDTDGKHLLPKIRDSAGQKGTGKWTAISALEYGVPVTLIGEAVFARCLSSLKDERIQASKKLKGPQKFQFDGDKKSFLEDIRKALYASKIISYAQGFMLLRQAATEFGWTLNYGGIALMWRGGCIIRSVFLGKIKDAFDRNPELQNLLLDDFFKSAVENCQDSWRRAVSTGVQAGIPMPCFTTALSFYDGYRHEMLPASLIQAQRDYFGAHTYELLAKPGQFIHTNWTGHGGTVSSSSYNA

[9] = differential killing of epithelial or mesenchymal cells, primary screen, imaging, PC-3E GFP, TEM4-18 mCherry, co-culture (AID 1345086); conditions: imaging cell counts, at 1 µM; for red/green cell ratio (normalised): actives lie on both sides, counts scaled to control wells, 1 = unselective;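 on all read-outs here: cells exposed to compound for 72 h before imaging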;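 on red/green cell ratio (normalised): normalised mesenchymal count divided by normalised epithelial count so high means epithelial killing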
[10] = growth inhibition of DIPG glioma cells, dose response, cell-based, SU-DIPG-XIII, MIPE4.0, CellTiter-Glo, qHTS (AID 1347061; cut-off not given, nearly all actives have AC50 up to about 37 µM;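 further: cells exposed to compound for 48 hours before readout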); conditions: SU-DIPG-XIII viability, CellTiter-Glo ATP luminescence
[11] = growth inhibition of DIPG glioma cells, dose response, cell-based, JHH-DIPG-1, MIPE4.0, CellTiter-Glo, qHTS (AID 1347062; cut-off not given, nearly all actives have AC50 up to about 27 µM); conditions: JHH-DIPG-1 viability, CellTiter-Glo ATP luminescence
[12] = growth inhibition of DIPG glioma cells, dose response, cell-based, SU-DIPG-IV, MIPE4.0, CellTiter-Glo, qHTS (AID 1347063; cut-off not given, nearly all actives have AC50 up to about 30 µM;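 further: compound exposure lasted 48 hours before the viability readout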); conditions: SU-DIPG-IV viability, CellTiter-Glo ATP luminescence
[13] = growth inhibition of DIPG glioma cells, dose response, cell-based, SU-DIPG-XIII, MIPE5.0, CellTiter-Glo, qHTS (AID 1347064; cut-off not given, nearly all actives have AC50 up to about 23 µM); conditions: SU-DIPG-XIII viability, CellTiter-Glo ATP luminescence
[14] = growth inhibition of DIPG glioma cells, dose response, cell-based, SU-DIPG-XVII, MIPE5.0, CellTiter-Glo, qHTS (AID 1347060; cut-off not given, nearly all actives have AC50 up to about 26 µM;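 on AC50: cells exposed to compound for 48 hours before viability readout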); conditions: SU-DIPG-XVII viability, CellTiter-Glo ATP luminescence
[15] = measured here: epithelial PC-3E GFP cell survival
[16] = measured here: mesenchymal TEM4-18 mCherry cell survival

CS(=O)(=O)c1ccc([C@@H](O)[C@@H](CO)NC(=O)C(Cl)Cl)cc1
1.12: normalised cell number [9, 15]
1.06: normalised cell number [9, 16]
active: tube area decrease [3] 42.1%
inactive: insulin secretion stimulation [1] 1% | viability decrease [2] -30.5% | GLP1 secretion stimulation [4] 0.4% | inhibition of viability [5] 2% | viability decrease (inhibition) [6] -9.6% | viability decrease (inhibition) [7] -4% | inhibition [8] -8.02% | red/green cell ratio (normalised) [9] 0.94 | outcome [10] | outcome [11] | outcome [12]

CC(C)(Sc1cc(C(C)(C)C)c(O)c(C(C)(C)C)c1)Sc1cc(C(C)(C)C)c(O)c(C(C)(C)C)c1
inactive: insulin secretion stimulation [1] 3.7% | viability decrease [2] -20.3% | tube area decrease [3] -25% | GLP1 secretion stimulation [4] 0.8% | inhibition of viability [5] 1.57% | viability decrease (inhibition) [6] 9.4% | viability decrease (inhibition) [7] 37.1% | inhibition [8] 6.05% | red/green cell ratio (normalised) [9] 1.01 | outcome [10] | outcome [11] | outcome [12]
1.16: normalised cell number [9, 16]
1.14: normalised cell number [9, 15]

CCC1(C)CC(=O)NC1=O (centres undefined)
1.31: normalised cell number [9, 16]
1.07: normalised cell number [9, 15]
inactive: insulin secretion stimulation [1] 0% | viability decrease [2] -17.5% | tube area decrease [3] -2.9% | GLP1 secretion stimulation [4] -2.3% | inhibition of viability [5] -5.57% | viability decrease (inhibition) [6] -27.9% | viability decrease (inhibition) [7] -7.1% | inhibition [8] -0.667% | red/green cell ratio (normalised) [9] 1.22 | outcome [10] | outcome [11] | outcome [12] | outcome [13]

Cc1ccccc1N1C(=O)c2cc(S(N)(=O)=O)c(Cl)cc2NC1C (centres undefined)
inactive: insulin secretion stimulation [1] 1.1% | viability decrease [2] -5.6% | tube area decrease [3] -5.3% | GLP1 secretion stimulation [4] -1.9% | inhibition of viability [5] 0.8% | viability decrease (inhibition) [6] -18.3% | viability decrease (inhibition) [7] -5.3% | inhibition [8] -11.8% | red/green cell ratio (normalised) [9] 1.25 | outcome [10] | outcome [11] | outcome [12]
1.44: normalised cell number [9, 16]
1.15: normalised cell number [9, 15]

Nc1ccc(S(=O)(=O)Nc2ccnn2-c2ccccc2)cc1
0.9: normalised cell number [9, 16]
inactive: insulin secretion stimulation [1] -1.3% | viability decrease [2] -8.8% | tube area decrease [3] -4.8% | GLP1 secretion stimulation [4] 3.3% | inhibition of viability [5] -9.2% | viability decrease (inhibition) [6] 6.4% | viability decrease (inhibition) [7] -3.95% | inhibition [8] -9.54% | red/green cell ratio (normalised) [9] 0.85 | outcome [10] | outcome [11] | outcome [12]
1.05: normalised cell number [9, 15]

Nc1ccc(S(=O)(=O)Nc2ccccn2)cc1
1.47: normalised cell number [9, 16]
inactive: insulin secretion stimulation [1] -2.8% | viability decrease [2] -1.3% | tube area decrease [3] 7.9% | GLP1 secretion stimulation [4] -3.8% | inhibition of viability [5] -12% | viability decrease (inhibition) [6] 17.6% | viability decrease (inhibition) [7] -7.25% | inhibition [8] 4.06% | red/green cell ratio (normalised) [9] 1.49 | outcome [10] | outcome [11]
0.99: normalised cell number [9, 15]

Cc1cc2cc3c(C)cc(=O)oc3c(C)c2o1
inactive: insulin secretion stimulation [1] -0.7% | viability decrease [2] -8.2% | tube area decrease [3] 1.6% | GLP1 secretion stimulation [4] 0.5% | inhibition of viability [5] 19.9% | viability decrease (inhibition) [6] 35.5% | viability decrease (inhibition) [7] -2.3% | inhibition [8] -18.4% | red/green cell ratio (normalised) [9] 0.99 | outcome [14] | outcome [13]
active: AC50 [12] 20.9 µM
1.04: normalised cell number [9, 16]
1.05: normalised cell number [9, 15]

CCn1cc(C(=O)O)c(=O)c2cc(F)c(N3CCNC(C)C3)c(F)c21 (centres undefined)
1.03 and 1.1: normalised cell number [9, 15]
inactive: insulin secretion stimulation [1] 1.7% | viability decrease [2] 15.3% | tube area decrease [3] -13.3% | GLP1 secretion stimulation [4] -0.4% | inhibition of viability [5] 0.55% | viability decrease (inhibition) [6] -10.7% | viability decrease (inhibition) [7] -20.1% | inhibition [8] -3.66% | red/green cell ratio (normalised) [9] 1.03 and 0.91 | outcome [11] | outcome [12] | outcome [13]
1.07 and 1: normalised cell number [9, 16]

COc1cc(NS(=O)(=O)c2ccc(N)cc2)nc(OC)n1
0.72: normalised cell number [9, 16]
0.64: normalised cell number [9, 15]
inactive: insulin secretion stimulation [1] 1.8% | viability decrease [2] -7.9% | tube area decrease [3] 0.8% | GLP1 secretion stimulation [4] 1.9% | inhibition of viability [5] -0.4% | viability decrease (inhibition) [6] 8.4% | viability decrease (inhibition) [7] 0.7% | inhibition [8] -12.2% | red/green cell ratio (normalised) [9] 1.12 | outcome [10] | outcome [11] | outcome [12]

S=P(N1CC1)(N1CC1)N1CC1
1.06: normalised cell number [9, 15] | normalised cell number [9, 16]
active: AC50 [14] 20.9 µM
inactive: insulin secretion stimulation [1] 1.3% | viability decrease [2] 16.4% | tube area decrease [3] 35.1% | GLP1 secretion stimulation [4] -2.2% | inhibition of viability [5] 22.3% | viability decrease (inhibition) [6] 33.3% | viability decrease (inhibition) [7] 18.9% | inhibition [8] -6.76% | red/green cell ratio (normalised) [9] 0.99 | outcome [11] | outcome [13]

CCn1cc(C(=O)O)c(=O)c2cc(F)c(N3CCNCC3)nc21
1.2: normalised cell number [9, 16]
inactive: insulin secretion stimulation [1] -0.1% | viability decrease [2] 5.9% | tube area decrease [3] 2.1% | GLP1 secretion stimulation [4] -2.8% | inhibition of viability [5] -6.97% | viability decrease (inhibition) [6] -275% | viability decrease (inhibition) [7] -18.4% | inhibition [8] -18.3% | red/green cell ratio (normalised) [9] 1.34 | outcome [10] | outcome [11] | outcome [12]
0.89: normalised cell number [9, 15]
